Results published in ChEMBL document CHEMBL3988442, “University of Dundee, Small-Polar-MMV Screening Library” (2021).

What was measured:
[1] = molecular target: T1, Aspartate--tRNA(Asp/Asn) ligase (Mycobacterium tuberculosis (strain ATCC 25618 / H37Rv)) (UniProt P9WFW3); experiment: Assay for Asp RNA synthetase-1 from Mycobacterium tuberculosis; format: functional; design: scale not given: direction of the effect not stated beside the values; settings: 30 µM; note: in the data most compounds retested in dose-response had high values
T1 sequence (whole entry): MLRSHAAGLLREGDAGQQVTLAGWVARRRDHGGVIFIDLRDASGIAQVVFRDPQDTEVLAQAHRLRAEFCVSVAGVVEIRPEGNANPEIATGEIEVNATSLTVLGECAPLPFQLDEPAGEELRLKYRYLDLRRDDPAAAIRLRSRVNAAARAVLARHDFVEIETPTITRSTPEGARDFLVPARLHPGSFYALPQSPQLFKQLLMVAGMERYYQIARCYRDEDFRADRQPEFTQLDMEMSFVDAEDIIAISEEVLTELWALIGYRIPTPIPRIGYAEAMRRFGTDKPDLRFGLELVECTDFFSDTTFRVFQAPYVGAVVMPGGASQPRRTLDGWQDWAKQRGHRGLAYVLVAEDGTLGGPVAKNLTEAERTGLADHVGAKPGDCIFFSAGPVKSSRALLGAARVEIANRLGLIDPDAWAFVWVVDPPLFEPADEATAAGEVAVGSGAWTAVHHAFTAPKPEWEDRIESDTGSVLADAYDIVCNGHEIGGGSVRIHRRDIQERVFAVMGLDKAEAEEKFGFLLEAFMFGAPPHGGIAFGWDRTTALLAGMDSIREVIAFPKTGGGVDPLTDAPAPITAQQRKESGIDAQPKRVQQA

[2] = molecular target: Shiga toxin 2 (Escherichia coli O157:H7) (UniProt P09385+P09386); experiment: E. coli 0.157:H7 Shiga Toxin SOP - stx2 screening assay; format: functional; design: scale not given: direction of the effect not stated beside the values; settings: 30 µM

Compound	Percent Effect [1] [%]	Percent Effect [2] [%]
O=C(c1cccc(F)c1)N1CCN2C[C@H](OCc3cccnc3)C[C@H]2C1	-1.22	-4.11
CC(NC(=O)N(C)CCCOc1ccc(F)cc1)c1nncn1C (configuration not stated)	-2.37	-11.9
Cc1cnc(N2CCC3(CCCN(c4ccc(C)nn4)C3)C2)nc1 (configuration not stated)	-0.547	-25.4
O=C1NCc2ccc(NC(=O)C3CCCN3c3nccs3)cc21 (configuration not stated)	0.522	-17.5
O=c1cc2c(nn1CN1CCN(c3ccccc3)CC1)CCC2	6.3	-14
O=C(NC(Cc1ccsc1)c1nccs1)C1CCOCC1 (configuration not stated)	1.44	15.3
CN1CCCC(Cc2cncc(C(=O)NCC3CC3)c2)C1 (configuration not stated)	-1.03	2.18
Cc1cc(CN(C)C(=O)c2ccc(F)cc2Br)no1	0.189	-57
CN(Cc1nnc(C2CC2)n1C)C1CCN(CCc2cccs2)C1 (configuration not stated)	1.39	-43.7
O=C(CN1CCc2c(ncn2C2CC2)C1)NC1CC1	-0.0146	5.91
Cn1cc(N2CC3(CCN(Cc4cccs4)CC3)OCC2=O)cn1	-0.729	-20.1
CCOC1CCCN(C(=O)c2sccc2-n2cnnn2)C1 (configuration not stated)	-4.21	-8.57
O=C(CO[C@@H]1CC[C@H]2[C@H]1OCCN2CC1CCOCC1)N1CCCC1	0.943	-4.47
Cc1nc(CN2CCCn3c(nc(Cn4ccnc4)cc3=O)C2)cs1	0.435	-3.23
O=C1NCCN1C1CCCN(Cc2nnc(-c3ccc(F)cc3)o2)C1 (configuration not stated)	-2.77	-40.1
NC(=O)C1CCC(NC(=O)COc2ccc(Cl)c(Cl)c2)CC1 (configuration not stated)	3.91	-29.1
Cc1ccc(-c2cc(CNC(=O)N3CCOC(C)C3)on2)cc1 (configuration not stated)	0.699	9.22
CCOc1ccc(Cl)c(C(=O)N2CCN(CCO)CC2)n1	0.455	15.7
O=C(CCc1cccs1)N1CCC(N2CCNC2=O)CC1	-2.08	-4.13
CCN1CCC(NC(=O)CN2CCc3c(ncn3C)C2)CC1	-4.88	19.9
COC(=O)C(C)(C)NC(=O)C1CC(=O)N(C)C1 (configuration not stated)	-1.62	-22.5
O=C(c1ccnnc1)N1C[C@@H]2CC[C@H](Oc3cccc(F)c3)[C@@H]2C1	3.77	-5.52
O=C(NCc1cnc2n1CCN(CC1CC1)CC2)C1CCC1	-5.77	7.18

Compound	Percent Effect [1] [%]	Percent Effect [2] [%]
CN(C)c1cc(C(=O)N2CCCC(n3cccn3)C2)ccn1 (configuration not stated)	-2.86	-7.48
c1cnn(CC2CCCN2Cc2nc(-c3ccoc3)no2)c1 (configuration not stated)	0.0441	-0.74
Cc1cc2nc(SCC(=O)N3CCOCC3)n(CC(C)C)c(=O)c2[nH]1	11.7	-10.1
CC1=N[C@@]2(CC[C@@H]3CN(Cc4ccccc4F)C[C@@H]32)C(=O)N1CC1CC1	-6.8	-2.95
COc1cc(C)nc(N2CCN(C(=O)COCC(F)(F)F)CC2)n1	-2.06	-20.7
COc1cc(N2C[C@@H]3COC[C@]3(COc3ccc(C#N)cn3)C2)ncn1	-1.45	11.9
CCC(O)CN1CCN(C(=O)c2cccn2Cc2ccccc2)CC1 (configuration not stated)	-0.0571	16.8
CC(=O)N(Cc1ncc(C)o1)C1CCN(CCNC2CCCCC2)C1 (configuration not stated)	1.34	-30.8
Cc1nn(C)c(N2CCOCC2)c1CNCc1nccs1	-2.7	28.1
Cc1nn(C)c2c(N3CCN(C(=O)C4CCC4)CC3)ncnc12	-3.19	-37.9
O=C(Cn1cnc(-c2ccccc2)cc1=O)Nc1ccncc1	-2.03	-36.3
CC(=O)Nc1nc(C(=O)N2CCCC(n3nc(C)cc3C)C2)cs1 (configuration not stated)	-0.815	10.8
COc1cnc(C2(O)CCN(C(=O)c3cccnc3)CC2)c(OC)n1	0.313	17.2
Cc1nnn2c1COCC(CNC(=O)c1ccc3[nH]ccc3c1)C2 (configuration not stated)	0.238	-35.3
O=C(NC1CC1)[C@H]1C[C@H]2OCC[C@H]2N(CC2CC2)C1	3.52	-19.5
CC(C)c1nc2c(n1C)CCN(CC(=O)Nc1ccc(Cl)cn1)C2	3.34	-0.161
Cc1cc(C[C@@H]2COC[C@H]2NCc2ccc(Br)s2)on1	-1.77	4.69
CCC(C)(NCC(=O)Nc1ccccc1)c1nc(C)cs1 (configuration not stated)	1.93	15.8
CC(C)N(C)C(=O)CN1CCCC(c2ccc(C(=O)O)cc2)C1 (configuration not stated)	-0.982	5.69
CC(C)N1CCCC(CCCc2ccccn2)(C(=O)O)C1 (configuration not stated)	1.98	9.97
Cc1nc(C)n(CC2CCCN2Cc2cn3c(C)cccc3n2)n1 (configuration not stated)	-5.04	-2.35
CCc1c(C(=O)NCC(=O)OCC2CC2)cnn1-c1ccc(C)cc1	-5.03	-6.36
CC(C)n1ccnc1C1CCN(Cc2ccc(Cl)s2)CC1	4.1	-48.4
